{"source": "PubChem BioAssay (NCI)", "note": "About 83,000 compounds went through this panel and 20% of them were active in at least one assay; those are over-represented in the sample as a whole.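 Single-dose data. Exposure time 48 hours. Values below 10 considered active.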 Active and inactive are the calls of the source."}
{"tested_on": "MDA-MB-468 breast", "assay": "NCI-60 one-dose screen, 48 h (100 = growth as untreated, 0 = no growth, -100 = all killed)", "conditions": "10 µM unless noted"}
{"compound": "CCc1c(C)c2cc(-n3c(-c4ccc(OC)cc4)csc3=N)c(O)c(C)c2oc1=O", "growth": "17% (inactive)"}
{"compound": "CS(=O)(=O)N(c1cc(-c2ccc3ncnc(Nc4ccc(F)c(Cl)c4)c3c2)cnc1Cl)S(C)(=O)=O", "growth": "-19.6% (active)"}
{"compound": "CC(C)(C)Nc1c(-c2c3ccccc3cc3ccccc23)nc2ccccn12", "growth": "68.4% (inactive)"}
{"compound": "COc1cc2nc(SCc3cc(OC)c(OC)c(OC)c3)n(Cc3ccccc3)c(=O)c2cc1OC", "growth": "-10.1% (active)"}
{"compound": "CCOC(=O)C1=C(C)n2nc(CC#N)c(C#N)c2NC1c1ccc(Cl)cc1", "note": "(stereo not given)", "growth": "117% (inactive)"}
{"compound": "CC1(c2ccccc2)NC(=O)NC1=O", "note": "(stereo not given)", "growth": "105% (inactive)"}
{"compound": "c1ccc(-c2nc([P+](c3ccccc3)(c3ccccc3)c3ccccc3)c(N3CCOCC3)o2)cc1", "growth": "-22.5% (active)"}
{"compound": "CCCCCCCCCCCCCCCCCC1=NCCN1CCNC(C)=O", "growth": "114% (inactive)"}
{"compound": "COc1cc(C2=NN(c3ccccc3)C(c3cccc(Nc4ccnc5cc(C(F)(F)F)ccc45)c3)C2)cc(OC)c1OC", "note": "(stereo not given)", "growth": "92.2% (inactive)"}
{"compound": "CCCc1cc2c(=O)c(C(=O)OC)c[nH]c2cc1N(CC)CC", "growth": "119% (inactive)"}
{"compound": "CS(=O)(=O)Nc1cc(-c2ccc3ncc(C#N)c(NCc4cccc(F)c4)c3c2)cnc1Cl", "growth": "-37.9% (active)"}
{"compound": "COC(=O)C(CCC(=O)CCl)N1C(=O)c2ccccc2C1=O", "note": "(stereo not given)", "growth": "32.1% (inactive)"}
{"compound": "Cc1ccc(-c2nc3nc(-c4ccc(Cl)cc4)nc(N4CCCNCC4)c3o2)cc1", "growth": "-54.2% (active)"}
{"compound": "CCCCCCCCCCCCCCCC[n+]1cccc(C#N)c1", "growth": "-27.5% (active)"}
{"compound": "COc1ccc(NC(=O)CSc2nc3ccccc3c(=O)n2Cc2cc(OC)c(OC)c(OC)c2)cc1", "growth": "104% (inactive)"}
